Measured potencies and affinities stand elsewhere. Results filed as inconclusive are left out. The source made the active and inactive calls.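 The calls were made as follows: active = fluorescent signal drops by 40% or more, counted as a hit; inconclusive = no clear call, values can overlap the other calls; inactive = the rest, including any activity in the opposite direction.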

A short description of the assay: inhibitors of fibronectin matrix deposition, dose response, AH1F cells, Alexa488-FN fluorescence, cherry-picks (AID 1035475).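 Also: AH1F fibroblasts incorporating labeled fibronectin into their extracellular matrix.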

`C=C1C(=O)O[C@@H]2C[C@@H](C)[C@@H]3C=CC(=O)[C@@]3(C)[C@@H](O)[C@H]12`: the compound was called inactive.

The record behind these values is PubChem BioAssay AID1035475 (Broad Institute, 2014).
